# Assay outcomes from PubChem BioAssay.
# Only some compounds are listed: those with a hit (about 7.5% of all), similar ones and a draw of the others.
# FLuc counter: qHTS profiling assay for firefly luciferase inhibitor/activator using purifed enzyme and Km concentrations of substrates (counterscreen for miR-21 project); Luciferin 4-monooxygenase (Photinus pyralis), P08659; purified FLuc, Km substrates, luminescence inhibition; Potency, µM (top dose mostly 57.5 µM), inactives show top-dose activity change, negative = inhibition, actives largely listed as inhibitors; 360,000 tested, 6.9% active; AID 588342, 2011;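 note: plate controls were vehicle for no effect and reference inhibitor for full effect; nearly all actives have a fitted effect of over 55% in size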
# Target sequence (P08659 whole entry, looked up): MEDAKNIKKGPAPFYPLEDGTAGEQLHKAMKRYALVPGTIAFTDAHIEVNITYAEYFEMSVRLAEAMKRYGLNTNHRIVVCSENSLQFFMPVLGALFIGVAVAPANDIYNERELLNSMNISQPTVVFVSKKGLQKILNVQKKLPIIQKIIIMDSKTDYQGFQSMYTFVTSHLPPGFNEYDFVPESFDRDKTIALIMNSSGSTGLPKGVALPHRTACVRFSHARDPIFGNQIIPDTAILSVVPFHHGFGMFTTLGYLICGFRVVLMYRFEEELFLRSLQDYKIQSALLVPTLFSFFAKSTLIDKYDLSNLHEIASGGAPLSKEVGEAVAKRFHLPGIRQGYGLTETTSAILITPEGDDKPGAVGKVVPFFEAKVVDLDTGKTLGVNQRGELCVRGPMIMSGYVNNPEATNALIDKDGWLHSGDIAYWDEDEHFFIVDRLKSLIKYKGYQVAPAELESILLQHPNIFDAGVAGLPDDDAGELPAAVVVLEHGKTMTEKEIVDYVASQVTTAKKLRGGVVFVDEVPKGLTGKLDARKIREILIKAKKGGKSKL
#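 Purified P. pyralis luciferase, 10 nM final, with Km-level 10 uM D-luciferin and 10 uM ATP in 50 mM Tris acetate pH 7.5, 10 mM Mg acetate, 0.01% Tween-20, 0.05% BSA; 6-point qHTS titration about 60 µM downward; luminescence read.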
# Luc counter: Counterscreen for Luciferase (Kinase-Glo TM) Inhibition; Potency, µM (highest dose often 38.3 µM), for the others: at the top dose activity change, negative = inhibition, actives largely listed as inhibitors; AID 1379, 2008; Kinase-Glo luciferase, ATP luminescence, 8 min; 200,000 tested, 0.28% active; Luciferin 4-monooxygenase (Photuris pensylvanica), Q27757; note: % is set by controls: 0 for no effect and ±100 for the full control effect; nearly all actives have a fitted effect of over 60% in size
#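 Kinase-Glo luciferase light output from ATP and luciferin was measured with 10 uM ATP, within the enzyme's linear range. Buffer: 50 mM imidazole pH 7.2, 50 mM KCl, 7 mM MgCl2, 0.01% Tween 20, 0.05% BSA; luminescence read after 8 min at ambient temperature.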
# NPC1 prom act: qHTS Assay for NPC1 Promoter Activators. Huh7 NPC1 promoter luciferase reporter, 24 h. Potency, µM (highest dose often 9.22 µM), for the others: at the highest dose activation, most hits filed as activators. 320,000 tested, 2.4% active. AID 485313, 2010; note: % of control where 0% means no effect; nearly all actives have a fitted effect of over 60% in size
#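 Huh7 cells stably carrying NPC1 promoter–luciferase, plated in Opti-MEM with 10% FBS for 2 h, were exposed to compound in DMSO for 24 h at 37 °C; luciferase reagent was added for 10 min and luminescence read.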
# Rab9 promoter act: qHTS Assay for Rab9 Promoter Activators. 320,000 tested, 2.8% active. Potency, µM (titrated, usually from 9.22 µM), for inactives: at the highest dose activation, negative = inhibition, most hits filed as activators. Huh7 Rab9 promoter-luciferase reporter, luminescence, 24 h; note: % of control where 0% means no effect; nearly all actives have a fitted effect of over 60% in size
#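 Rab9 promoter-driven luciferase in stably transfected Huh7 cells; 1500 cells/well rested 2 h, exposed to compound in DMSO for 24 h at 37 °C, 5% CO2. Luminescence read 10 min after adding luciferase reagent at ambient temperature.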
# ELG1 genotox: qHTS screen for small molecules that induce genotoxicity in human embryonic kidney (HEK293T) cells expressing luciferase-tagged ELG1; 330,000 tested, 1.3% active; HEK293T ELG1-luciferase reporter, luminescence, 16 h; Potency, µM (highest dose often 46 µM), for inactives: top-dose activity change, positive = activation, usual class: activators; note: % of control where 0% means no effect; nearly all actives have a fitted effect of over 60% in size
#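 16 hr compound incubation (37 °C, 5% CO2) of HEK293T cells carrying luciferase-tagged ELG1; luciferase then measured by ONE-Glo luminescence after 30 min at RT.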
# SMN2 splice up: qHTS Assay for Enhancers of SMN2 Splice Variant Expression; HEK293 SMN2-luciferase splicing reporter, luminescence, 30-36 h; 210,000 tested, 2.8% active; Potency, µM (doses to about 46.1 µM), for the others: at the highest dose activity change, positive = activation, actives largely listed as activators; note: % of control where 0% means no effect; nearly all actives have a fitted effect of over 55% in size
#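 HEK293 cells carry an SMN2 […]–luciferase reporter in which exon 7 inclusion puts luciferase in frame. Cells were plated 10-12 h before compound addition, then incubated 30-36 h at 37C. ONE-Glo luminescence was read; sodium butyrate at 4.5 mM final served as control.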
# Starred values were filed as active, the others as inactive; ? = inconclusive; nt = no result shown; ! = not confirmed by another sample; [ ] = dose if it differs, or a comment. Calls come from the whole dose curve; as a rule, active = well fitted curve in the direction sought with a large enough effect; inconclusive = small, poorly fitted or top-dose-only effect, or another doubt; inactive = no such curve, though single readings can be large; an effect the other way counts as inactive or inconclusive. Potency is the fitted concentration of half-maximal effect.
SMILES,FLuc counter,Luc counter,NPC1 prom act,Rab9 promoter act,ELG1 genotox,SMN2 splice up
CCOc1ccc(NC(=O)c2ccc(NS(=O)(=O)c3cccs3)cc2)cc1,12µM*,nt,-6%,-2%,-1%,nt
O=[N+]([O-])c1cccc(/C([O-])=C(/C(=S)Nc2ccccc2)[n+]2ccccc2)c1,-15%,-2%,11%,13%,1%,2%
Cc1cc(N2CCOCC2)ccc1/C=C1/SC(=O)NC1=O,15µM*,13%,?,?,?,22µM*
CCC1CCC(NC(=O)Nc2cccc(OC)c2)CC1 (stereo not given),4.8µM*,-2%,4µM*,1.3µM*,?,nt
O=C(c1ccc(F)cc1)N1CCC(c2nc(-c3ccc(S(=O)(=O)N4CCCC4)cc3)no2)CC1,5%,nt,nt,nt,nt,15%
CC(C)CN(c1ccccc1)S(=O)(=O)c1nnc(NC(=O)c2ccco2)s1,0.85µM*!,nt,2%,0%,-3%,nt
Cc1cccc(Nc2nc(-c3ccccn3)cs2)n1,1.7µM*,-19%,1.3µM*,0.63µM*,0.82µM*,3.2µM*
C#CCN1C(=O)S/C(=C\c2ccc(-c3ccc(C(=O)O)cc3C)o2)C1=O,7.6µM*,nt,1.1µM*,2.5µM*,?,nt
Cc1[nH]c2ccccc2c1C(=O)/C=C/c1ccccc1,4.8µM*,5%,3.2µM*,?,14%,28%
Cc1cccc(NC(=O)Nc2ccccc2[N+](=O)[O-])n1,-14%,nt,15%,5%,12%,nt
C=CCn1cc(C(=O)OCC)c(=O)c2cc(F)c(F)cc21,-2%,nt,0%,-8%,-1%,nt
COc1ccc(C(=O)O/N=C(\N)c2ccc(OC)c(OC)c2)c(OC)c1,?,nt,24%,24%,?,nt
Cc1nn(C(C)C(=O)NC(C)CCc2ccccc2)c(=O)c2cc3occc3n12 (stereo not given),2%,nt,-1%,4%,-4%,nt
COc1ccc2nc3sc(C(=O)N4CCN(c5ccc(F)cc5)CC4)cc3cc2c1,-1%,nt,nt,nt,nt,2%
Cc1ccc2nc(-c3ccc(NC(=O)C(C)N4C(=O)c5ccccc5C4=O)cc3)sc2c1 (stereo not given),8.5µM*,2%,?,29%,?,11µM*
CN(C)c1cccc(-c2nnc(SCCCC#N)o2)c1,6.7µM*,-1%,3.2µM*,2.2µM*,?,11µM*
N#Cc1c(NC(=S)NC(=O)c2ccccc2)sc2c1CCCC2,?,-1%,25%,?,11%,16%
COc1ccc(C(=O)NCCOc2ccccc2Cl)c(OC)c1OC,15µM*,nt,4.5µM*,3.2µM*,15µM*,nt
CNC(=O)/C=C/c1cccc(C(F)(F)F)c1,3%,-1%,-1%,7%,1%,-6%
CCOC(=O)C1CCN(C(=O)c2cc3cc(C)ccc3[nH]2)CC1,-15%,nt,2.8µM*,3.2µM*,?,nt
COc1cccc(-n2c(=O)c3c(C)c(C)sc3n(CC(=O)NCc3ccccc3)c2=O)c1,-1%,nt,nt,nt,nt,16%
CCN(CC)c1ccc(NC(=O)C2=CC=CN3CCS(=O)(=O)N=C23)cc1,3µM*,nt,17%,?,12%,nt
Cc1ccc(-c2nnc(Nc3ccc(O)cc3)c3ccccc23)cc1S(=O)(=O)NCC1CCCO1 (stereo not given),?,nt,nt,nt,nt,-10%
Cc1ccc(CNC(=O)C2C3C=CC(C3)C2C(=O)O)cc1 (stereo not given),-1%,0%,-3%,0%,-1%,nt
Cc1ccc(C(=O)N/N=C/c2ccoc2)cc1C,27µM*,nt,?,?,?,nt
CCOC(=O)CSC1=Nc2ccccc2C2=NC(CCC(=O)NCc3ccccc3)C(=O)N12 (stereo not given),-1%,nt,nt,nt,nt,nt
O=C(COC(=O)/C=C/c1ccccc1Cl)NC1CCCCCC1,-1%,0%,-1%,2%,-2%,10%
O=C(CNC(=O)C1COc2ccccc2O1)Nc1ccc(F)c(F)c1 (stereo not given),nt,nt,nt,nt,1%,nt
Cc1ccc(C(=O)Nc2nc(C)c(C(=O)N(C)C)s2)o1,?,nt,29%,?,?,nt
